# Key:
# Experiment in all cases: DAPPL (digital affinity profiling via proximity ligation, sequencing); 10 mM Tris-HCl pH 7.5, 50 mM NaCl, 1 mM DTT, 4% glycerol, room temperature, 30 min; GST-TFs on glutathione beads, 16-mer random dsDNA library, 0.1% formaldehyde crosslink after washing; high values mean tight binding
# FLI1 = biological target: T1, FLI1 (Homo sapiens, UniProt Q01543 1-452); details: protein: recombinant; tags: N-terminal GST; dsDNA, one strand shown
# T1 sequence: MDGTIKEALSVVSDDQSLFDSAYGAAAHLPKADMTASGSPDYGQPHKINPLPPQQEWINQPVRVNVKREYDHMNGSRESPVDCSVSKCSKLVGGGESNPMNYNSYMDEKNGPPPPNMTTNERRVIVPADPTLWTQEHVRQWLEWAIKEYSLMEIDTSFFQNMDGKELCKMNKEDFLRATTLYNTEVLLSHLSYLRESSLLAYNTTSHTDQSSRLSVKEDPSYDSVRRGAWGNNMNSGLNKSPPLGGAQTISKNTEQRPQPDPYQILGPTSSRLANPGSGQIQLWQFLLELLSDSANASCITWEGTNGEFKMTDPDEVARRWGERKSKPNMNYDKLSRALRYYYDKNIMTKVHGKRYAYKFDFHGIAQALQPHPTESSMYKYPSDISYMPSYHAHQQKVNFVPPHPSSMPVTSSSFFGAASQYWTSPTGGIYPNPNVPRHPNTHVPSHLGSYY
# Method in brief: (§1)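 A tag-only sample was pooled with DNA-barcoded human transcription factors that had been expressed in yeast as GST fusions and captured on glutathione beads. The pools were incubated for 30 min at room temperature with 200 nmole of a random double-stranded 16-mer DNA library in Tris/NaCl/DTT/glycerol buffer, then washed, crosslinked with 0.1% formaldehyde, proximity-ligated (BsaI/T4 ligase, 1 h, 37 °C), PCR-amplified and sequenced on an Illumina NextSeq500. Binding signal is each hexamer's read frequency for a factor divided by its frequency for the tag-only sample.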
# ELK1 = biological target: T2, ELK1 (Homo sapiens, UniProt P19419 1-428); details: protein: recombinant; tags: N-terminal GST; dsDNA, one strand shown
# T2 sequence: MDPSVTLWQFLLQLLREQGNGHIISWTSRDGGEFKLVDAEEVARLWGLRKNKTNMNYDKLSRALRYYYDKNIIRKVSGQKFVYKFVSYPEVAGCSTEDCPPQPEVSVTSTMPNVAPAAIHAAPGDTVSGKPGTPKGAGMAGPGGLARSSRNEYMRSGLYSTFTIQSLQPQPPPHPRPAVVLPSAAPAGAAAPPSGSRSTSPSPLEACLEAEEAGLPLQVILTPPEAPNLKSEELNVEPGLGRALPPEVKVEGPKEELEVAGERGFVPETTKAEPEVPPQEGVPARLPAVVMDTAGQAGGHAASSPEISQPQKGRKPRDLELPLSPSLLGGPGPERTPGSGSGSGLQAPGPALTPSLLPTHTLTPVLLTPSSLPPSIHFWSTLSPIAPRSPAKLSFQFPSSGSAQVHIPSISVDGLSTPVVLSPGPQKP
# Method in brief: as §1
# GABPA = biological target: T3, GABPA (Homo sapiens, UniProt Q06546 1-454); details: protein: recombinant; tags: N-terminal GST; dsDNA, one strand shown
# T3 sequence: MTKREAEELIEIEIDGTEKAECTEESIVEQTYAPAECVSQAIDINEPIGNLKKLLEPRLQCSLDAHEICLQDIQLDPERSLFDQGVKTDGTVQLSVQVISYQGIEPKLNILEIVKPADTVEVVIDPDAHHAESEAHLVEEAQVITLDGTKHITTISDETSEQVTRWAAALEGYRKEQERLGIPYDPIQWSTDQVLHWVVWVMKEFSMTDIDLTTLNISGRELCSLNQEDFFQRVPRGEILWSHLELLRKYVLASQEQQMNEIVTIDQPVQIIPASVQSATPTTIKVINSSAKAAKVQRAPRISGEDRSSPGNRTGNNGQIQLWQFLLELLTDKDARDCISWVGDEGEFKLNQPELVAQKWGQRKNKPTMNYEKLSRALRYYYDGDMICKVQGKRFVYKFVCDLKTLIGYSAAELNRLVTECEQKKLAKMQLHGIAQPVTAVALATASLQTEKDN
# Method in brief: as §1
# ERG = biological target: T4, ERG (Homo sapiens, UniProt P11308 1-479); details: protein: recombinant; tags: N-terminal GST; dsDNA, one strand shown
# T4 sequence: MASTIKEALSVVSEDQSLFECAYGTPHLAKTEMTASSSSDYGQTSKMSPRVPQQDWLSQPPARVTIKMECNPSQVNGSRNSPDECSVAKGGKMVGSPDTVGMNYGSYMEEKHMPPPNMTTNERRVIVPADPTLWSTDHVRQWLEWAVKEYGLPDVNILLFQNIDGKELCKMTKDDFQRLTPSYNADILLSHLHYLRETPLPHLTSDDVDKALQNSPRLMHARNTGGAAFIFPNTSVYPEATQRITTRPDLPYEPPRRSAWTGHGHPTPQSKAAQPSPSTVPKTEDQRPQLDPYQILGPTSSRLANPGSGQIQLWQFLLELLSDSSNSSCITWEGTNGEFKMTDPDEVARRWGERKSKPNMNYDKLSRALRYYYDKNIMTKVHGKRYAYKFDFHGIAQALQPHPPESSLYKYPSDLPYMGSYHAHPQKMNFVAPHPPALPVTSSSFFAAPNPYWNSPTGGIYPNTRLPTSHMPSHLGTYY
# Method in brief: as §1
# ELF1 = ELF1 (Homo sapiens, UniProt P32519 1-619); details: protein: recombinant; tags: N-terminal GST; dsDNA, one strand shown
# Chain of ELF1 (P32519 whole entry): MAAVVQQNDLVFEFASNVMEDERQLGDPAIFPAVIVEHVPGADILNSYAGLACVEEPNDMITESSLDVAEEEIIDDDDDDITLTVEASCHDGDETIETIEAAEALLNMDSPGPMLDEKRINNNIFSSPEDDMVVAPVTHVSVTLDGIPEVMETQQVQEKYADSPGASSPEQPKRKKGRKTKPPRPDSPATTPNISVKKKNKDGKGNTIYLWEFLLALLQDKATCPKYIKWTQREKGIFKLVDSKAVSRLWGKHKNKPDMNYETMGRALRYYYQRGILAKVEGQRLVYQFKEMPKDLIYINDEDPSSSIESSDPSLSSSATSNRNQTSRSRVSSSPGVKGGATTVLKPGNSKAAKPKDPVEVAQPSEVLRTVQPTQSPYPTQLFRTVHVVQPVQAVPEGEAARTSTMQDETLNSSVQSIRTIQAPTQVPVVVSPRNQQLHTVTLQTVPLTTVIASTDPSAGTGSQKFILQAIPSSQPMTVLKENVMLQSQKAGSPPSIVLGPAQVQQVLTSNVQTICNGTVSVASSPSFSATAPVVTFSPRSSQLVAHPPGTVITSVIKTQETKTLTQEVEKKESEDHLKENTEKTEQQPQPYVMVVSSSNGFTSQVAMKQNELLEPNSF
# Method in brief: as §1
# EHF = biological target: T5, EHF (Homo sapiens, UniProt Q9NZC4 1-300); details: protein: recombinant; tags: N-terminal GST; dsDNA, one strand shown
# T5 sequence: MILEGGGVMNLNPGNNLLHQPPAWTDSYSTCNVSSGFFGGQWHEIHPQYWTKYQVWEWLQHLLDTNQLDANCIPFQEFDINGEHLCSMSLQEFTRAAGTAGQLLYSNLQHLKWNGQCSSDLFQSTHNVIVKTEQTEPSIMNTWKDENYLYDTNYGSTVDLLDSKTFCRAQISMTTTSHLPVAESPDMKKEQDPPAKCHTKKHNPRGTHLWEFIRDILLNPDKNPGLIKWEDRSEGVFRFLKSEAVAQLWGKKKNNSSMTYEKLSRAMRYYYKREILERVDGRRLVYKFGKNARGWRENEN
# Method in brief: as §1
# SPI1 = SPI1 (Homo sapiens, UniProt P17947 1-270); details: protein: recombinant; tags: N-terminal GST; dsDNA, one strand shown
# Method in brief: as §1
# SPIB = SPIB (Homo sapiens, UniProt Q01892 1-262); details: protein: recombinant; tags: N-terminal GST; dsDNA, one strand shown
# Chain of SPIB (Q01892 whole entry): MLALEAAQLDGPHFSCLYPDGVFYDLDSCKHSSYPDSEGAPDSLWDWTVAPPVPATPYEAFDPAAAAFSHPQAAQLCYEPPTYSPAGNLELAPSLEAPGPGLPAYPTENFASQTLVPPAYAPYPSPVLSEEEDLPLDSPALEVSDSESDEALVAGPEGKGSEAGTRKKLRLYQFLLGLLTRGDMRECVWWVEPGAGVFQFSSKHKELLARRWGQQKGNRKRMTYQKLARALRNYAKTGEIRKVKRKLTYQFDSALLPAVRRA
# Method in brief: as §1
# ELK3 = biological target: T6, ELK3 (Homo sapiens, UniProt P41970 1-407); details: protein: recombinant; tags: N-terminal GST; dsDNA, one strand shown
# T6 sequence: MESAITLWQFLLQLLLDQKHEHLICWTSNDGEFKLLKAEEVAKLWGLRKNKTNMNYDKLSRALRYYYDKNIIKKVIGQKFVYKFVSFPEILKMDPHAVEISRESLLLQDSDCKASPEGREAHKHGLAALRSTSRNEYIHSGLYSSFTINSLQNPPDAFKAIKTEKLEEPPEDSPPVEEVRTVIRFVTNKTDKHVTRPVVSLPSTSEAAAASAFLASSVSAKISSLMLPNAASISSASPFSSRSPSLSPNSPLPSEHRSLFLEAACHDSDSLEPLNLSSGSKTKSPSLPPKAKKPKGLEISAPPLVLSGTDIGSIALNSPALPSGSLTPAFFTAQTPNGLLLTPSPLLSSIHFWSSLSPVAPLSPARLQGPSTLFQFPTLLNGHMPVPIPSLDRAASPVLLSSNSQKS
# Method in brief: as §1
# FEV = biological target: T7, FEV (Homo sapiens, UniProt Q99581 1-238); details: protein: recombinant; tags: N-terminal GST; dsDNA, one strand shown
# T7 sequence: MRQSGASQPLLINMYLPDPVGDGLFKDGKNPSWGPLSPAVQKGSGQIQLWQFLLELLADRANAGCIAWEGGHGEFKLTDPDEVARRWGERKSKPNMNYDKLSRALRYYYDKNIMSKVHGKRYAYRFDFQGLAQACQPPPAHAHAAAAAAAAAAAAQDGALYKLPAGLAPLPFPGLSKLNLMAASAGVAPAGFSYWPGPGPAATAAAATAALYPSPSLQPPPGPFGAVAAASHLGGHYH
# Method in brief: as §1
# ETV5 = ETV5 (Homo sapiens, UniProt P41161 1-510); details: protein: recombinant; tags: N-terminal GST; dsDNA, one strand shown
# Chain of ETV5 (P41161 whole entry): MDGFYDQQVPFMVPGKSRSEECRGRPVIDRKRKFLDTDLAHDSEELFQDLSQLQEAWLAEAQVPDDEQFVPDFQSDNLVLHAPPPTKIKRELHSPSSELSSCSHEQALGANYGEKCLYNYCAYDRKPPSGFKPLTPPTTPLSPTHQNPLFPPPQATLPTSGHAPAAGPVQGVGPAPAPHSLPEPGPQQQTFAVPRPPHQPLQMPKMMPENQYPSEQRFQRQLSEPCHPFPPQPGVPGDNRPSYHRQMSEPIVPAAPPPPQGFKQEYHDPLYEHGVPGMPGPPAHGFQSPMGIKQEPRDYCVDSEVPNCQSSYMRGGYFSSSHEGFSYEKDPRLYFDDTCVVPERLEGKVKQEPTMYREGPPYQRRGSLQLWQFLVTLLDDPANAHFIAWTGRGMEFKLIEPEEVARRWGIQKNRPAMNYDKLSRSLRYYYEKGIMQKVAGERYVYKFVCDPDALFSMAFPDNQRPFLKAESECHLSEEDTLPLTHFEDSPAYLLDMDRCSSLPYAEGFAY
# Method in brief: as §1
# HSF1 = HSF1 (Homo sapiens, UniProt Q00613 1-529); details: protein: recombinant; tags: N-terminal GST; chain copies: 3; dsDNA, one strand shown
# Chain of HSF1 (Q00613 whole entry): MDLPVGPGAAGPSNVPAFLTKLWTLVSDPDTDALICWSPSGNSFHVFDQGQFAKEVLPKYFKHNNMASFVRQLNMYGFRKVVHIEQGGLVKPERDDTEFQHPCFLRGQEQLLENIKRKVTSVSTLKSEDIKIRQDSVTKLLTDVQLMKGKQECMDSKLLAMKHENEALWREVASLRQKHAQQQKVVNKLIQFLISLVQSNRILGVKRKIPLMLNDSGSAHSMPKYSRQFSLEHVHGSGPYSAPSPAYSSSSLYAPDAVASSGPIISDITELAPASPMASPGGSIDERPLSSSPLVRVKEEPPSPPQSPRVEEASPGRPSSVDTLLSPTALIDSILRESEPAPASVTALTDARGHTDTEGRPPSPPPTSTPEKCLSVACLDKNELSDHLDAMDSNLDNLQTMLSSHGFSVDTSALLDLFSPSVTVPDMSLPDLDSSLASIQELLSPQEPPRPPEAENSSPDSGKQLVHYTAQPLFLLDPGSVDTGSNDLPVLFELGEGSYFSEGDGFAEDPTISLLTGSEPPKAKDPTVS
# Method in brief: as §1
# SPIC = biological target: T8, SPIC (Homo sapiens, UniProt Q8N5J4 1-248); details: protein: recombinant; tags: N-terminal GST; dsDNA, one strand shown
# T8 sequence: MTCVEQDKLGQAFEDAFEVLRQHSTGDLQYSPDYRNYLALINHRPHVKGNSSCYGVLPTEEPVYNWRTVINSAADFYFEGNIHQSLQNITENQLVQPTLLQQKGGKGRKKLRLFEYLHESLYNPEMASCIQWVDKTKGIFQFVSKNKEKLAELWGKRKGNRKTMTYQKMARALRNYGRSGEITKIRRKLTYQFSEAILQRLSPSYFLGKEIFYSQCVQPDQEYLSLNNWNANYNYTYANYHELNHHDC
# Method in brief: as §1
# ELF4 = ELF4 (Homo sapiens, UniProt Q99607 1-663); details: protein: recombinant; tags: N-terminal GST; dsDNA, one strand shown
# Chain of ELF4 (Q99607 whole entry): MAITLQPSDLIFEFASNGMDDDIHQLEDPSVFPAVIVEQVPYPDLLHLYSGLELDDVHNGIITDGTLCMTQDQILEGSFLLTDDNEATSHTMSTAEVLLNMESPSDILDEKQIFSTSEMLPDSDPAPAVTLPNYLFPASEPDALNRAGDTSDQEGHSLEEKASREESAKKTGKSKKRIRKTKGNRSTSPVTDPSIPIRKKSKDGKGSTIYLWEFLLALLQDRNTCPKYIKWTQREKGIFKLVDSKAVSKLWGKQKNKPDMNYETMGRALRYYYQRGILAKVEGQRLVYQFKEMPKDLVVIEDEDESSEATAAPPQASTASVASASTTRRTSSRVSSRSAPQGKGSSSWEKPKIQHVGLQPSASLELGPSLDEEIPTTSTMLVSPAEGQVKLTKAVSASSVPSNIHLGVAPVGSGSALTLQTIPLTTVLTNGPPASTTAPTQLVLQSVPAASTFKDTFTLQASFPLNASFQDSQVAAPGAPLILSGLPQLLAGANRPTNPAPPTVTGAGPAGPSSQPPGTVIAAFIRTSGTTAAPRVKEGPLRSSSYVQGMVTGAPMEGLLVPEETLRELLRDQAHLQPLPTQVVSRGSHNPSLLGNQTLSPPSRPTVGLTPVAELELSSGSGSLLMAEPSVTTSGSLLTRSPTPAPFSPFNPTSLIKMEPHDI
# Method in brief: as §1
# ELK4 = biological target: T9, ELK4 (Homo sapiens, UniProt P28324-2 1-405); details: protein: recombinant; tags: N-terminal GST; dsDNA, one strand shown
# T9 sequence: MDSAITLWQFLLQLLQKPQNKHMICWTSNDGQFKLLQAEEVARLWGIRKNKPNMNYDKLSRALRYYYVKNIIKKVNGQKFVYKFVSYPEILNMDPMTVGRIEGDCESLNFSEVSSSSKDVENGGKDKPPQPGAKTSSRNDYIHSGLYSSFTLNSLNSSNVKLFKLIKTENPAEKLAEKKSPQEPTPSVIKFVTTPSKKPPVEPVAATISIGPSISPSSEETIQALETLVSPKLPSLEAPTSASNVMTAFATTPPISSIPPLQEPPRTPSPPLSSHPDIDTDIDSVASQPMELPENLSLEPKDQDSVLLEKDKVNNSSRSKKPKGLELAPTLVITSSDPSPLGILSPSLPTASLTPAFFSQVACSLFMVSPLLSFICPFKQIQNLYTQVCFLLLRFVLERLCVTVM
# Method in brief: as §1
# ETV2 = biological target: T10, ETV2 (Homo sapiens, UniProt O00321 1-342); details: protein: recombinant; tags: N-terminal GST; dsDNA, one strand shown
# T10 sequence: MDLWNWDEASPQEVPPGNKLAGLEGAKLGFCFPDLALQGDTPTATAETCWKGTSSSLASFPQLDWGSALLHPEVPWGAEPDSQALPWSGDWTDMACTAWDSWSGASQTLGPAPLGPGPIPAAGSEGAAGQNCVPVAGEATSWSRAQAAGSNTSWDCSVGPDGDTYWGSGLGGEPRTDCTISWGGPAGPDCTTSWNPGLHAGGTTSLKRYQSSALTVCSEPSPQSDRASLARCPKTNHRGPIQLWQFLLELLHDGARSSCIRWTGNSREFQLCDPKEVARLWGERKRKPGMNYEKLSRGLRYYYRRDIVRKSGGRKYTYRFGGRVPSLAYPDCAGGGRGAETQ
# Method in brief: as §1
# ELF3 = biological target: T11, ELF3 (Homo sapiens, UniProt P78545 1-371); details: protein: recombinant; tags: N-terminal GST; dsDNA, one strand shown
# T11 sequence: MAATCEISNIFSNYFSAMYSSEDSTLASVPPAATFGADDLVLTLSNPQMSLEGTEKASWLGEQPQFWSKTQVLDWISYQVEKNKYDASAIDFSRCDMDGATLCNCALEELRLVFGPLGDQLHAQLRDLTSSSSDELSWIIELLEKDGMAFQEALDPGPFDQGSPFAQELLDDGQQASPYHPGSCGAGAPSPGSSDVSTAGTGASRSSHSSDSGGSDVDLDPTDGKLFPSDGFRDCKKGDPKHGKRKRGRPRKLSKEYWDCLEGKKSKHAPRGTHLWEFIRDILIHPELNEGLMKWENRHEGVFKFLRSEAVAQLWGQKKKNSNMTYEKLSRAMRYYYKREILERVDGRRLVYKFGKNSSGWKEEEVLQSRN
# Method in brief: as §1
# CRX = CRX (Homo sapiens, UniProt O43186 1-299); details: protein: recombinant; tags: N-terminal GST; dsDNA, one strand shown
# Chain of CRX (O43186 whole entry): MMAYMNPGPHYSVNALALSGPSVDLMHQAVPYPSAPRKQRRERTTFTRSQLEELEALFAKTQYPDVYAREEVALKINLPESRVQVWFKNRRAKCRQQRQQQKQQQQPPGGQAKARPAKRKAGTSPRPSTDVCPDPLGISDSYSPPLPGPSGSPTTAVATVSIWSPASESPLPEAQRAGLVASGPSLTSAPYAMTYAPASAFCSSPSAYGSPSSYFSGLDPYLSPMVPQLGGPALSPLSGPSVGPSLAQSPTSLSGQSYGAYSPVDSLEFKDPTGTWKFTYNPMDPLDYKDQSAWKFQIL
# Method in brief: as §1
# ETV1 = ETV1 (Homo sapiens, UniProt P50549 1-477); details: protein: recombinant; tags: N-terminal GST; dsDNA, one strand shown
# Chain of ETV1 (P50549 whole entry): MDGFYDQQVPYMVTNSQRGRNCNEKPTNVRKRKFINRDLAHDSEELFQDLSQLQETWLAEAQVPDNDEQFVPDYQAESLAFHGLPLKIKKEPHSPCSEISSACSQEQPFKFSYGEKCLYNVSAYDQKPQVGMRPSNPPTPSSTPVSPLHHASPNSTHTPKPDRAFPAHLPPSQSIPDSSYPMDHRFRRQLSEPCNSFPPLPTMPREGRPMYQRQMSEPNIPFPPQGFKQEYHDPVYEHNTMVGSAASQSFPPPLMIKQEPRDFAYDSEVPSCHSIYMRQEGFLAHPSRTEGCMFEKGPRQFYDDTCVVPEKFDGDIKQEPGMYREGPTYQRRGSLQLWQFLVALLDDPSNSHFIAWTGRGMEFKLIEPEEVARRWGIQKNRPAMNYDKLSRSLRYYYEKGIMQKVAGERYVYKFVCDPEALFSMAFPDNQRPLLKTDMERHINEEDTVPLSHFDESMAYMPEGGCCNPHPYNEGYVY
# Method in brief: as §1
sequence,measurement,setting,value
TGCGAT,binding signal,FLI1,"1.12 fold enrichment (6-mer frequency, TF over GST control)"
same,binding signal,ELK1,"1.12 fold enrichment (6-mer frequency, TF over GST control)"
same,binding signal,GABPA,"1.28 fold enrichment (6-mer frequency, TF over GST control)"
same,binding signal,ERG,"1.18 fold enrichment (6-mer frequency, TF over GST control)"
same,binding signal,ELF1,"1.16 fold enrichment (6-mer frequency, TF over GST control)"
same,binding signal,EHF,"1.19 fold enrichment (6-mer frequency, TF over GST control)"
same,binding signal,SPI1,"1.2 fold enrichment (6-mer frequency, TF over GST control)"
same,binding signal,SPIB,"1.08 fold enrichment (6-mer frequency, TF over GST control)"
same,binding signal,ELK3,"1.31 fold enrichment (6-mer frequency, TF over GST control)"
same,binding signal,FEV,"1.08 fold enrichment (6-mer frequency, TF over GST control)"
same,binding signal,ETV5,"1.1 fold enrichment (6-mer frequency, TF over GST control)"
same,binding signal,HSF1,"1.23 fold enrichment (6-mer frequency, TF over GST control)"
same,binding signal,SPIC,"1.3 fold enrichment (6-mer frequency, TF over GST control)"
same,binding signal,ELF4,"1.2 fold enrichment (6-mer frequency, TF over GST control)"
same,binding signal,ELK4,"1.2 fold enrichment (6-mer frequency, TF over GST control)"
same,binding signal,ETV2,"1.17 fold enrichment (6-mer frequency, TF over GST control)"
same,binding signal,ELF3,"1.03 fold enrichment (6-mer frequency, TF over GST control)"
same,binding signal,CRX,"1.43 fold enrichment (6-mer frequency, TF over GST control)"
same,binding signal,ETV1,"1.06 fold enrichment (6-mer frequency, TF over GST control)"

# — article PMC7862700, “An all-to-all approach to the identification of sequence-specific readers for epigenetic DNA modifications on cytosine”
